Compound activity deposited in PubChem by NMMLSC.
LAP4 TOR yeast: yeast TOR pathway LAP4-GFP modulation | S. cerevisiae LAP4-GFP multiplex, flow cytometry GFP, 3 h; median GFP as percent of DMSO wells | hit rate 0.34% among 320,000 | GFP response vs DMSO, % at 10 µM | AID 2023;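 active means GFP response vs DMSO above a set limit, about the screen mean plus 3 SD, cut at about 150% in these data; inconclusive means under 70 cell events counted for the yeast strain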
AGP1-GFP MLPCN: modulators of TOR pathway AGP1-GFP in S. cerevisiae | S. cerevisiae AGP1-GFP multiplex flow cytometry, 3 h; GFP as percent of DMSO wells | GFP response vs DMSO, % at 10 µM | hit rate 0.02% among 320,000;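 active means GFP response relative to DMSO above a set limit, near screen average plus 3 SD, cut at about 150% in these data; inconclusive means fewer than 70 cells counted for the yeast strain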;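 further: median GFP channel fluorescence of the gated AGP1 strain per well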
RPL19A-GFP yeast: yeast TOR pathway RPL19A-GFP modulation | S. cerevisiae RPL19A-GFP strain, flow cytometry, 3 h; hits give low values | percent response vs DMSO, % at 10 µM | hit rate 0.3% among 330,000 | AID 2025;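 active means percent response vs DMSO below 50%; inconclusive means fewer than 70 events counted for the yeast strain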;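 further: median channel GFP fluorescence of the barcoded RPL19A-GFP strain; lower means less RPL19A-GFP as with rapamycin TOR inhibition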
CIT2 TOR yeast: modulators of TOR pathway CIT2-GFP in S. cerevisiae. S. cerevisiae CIT2-GFP strain, flow cytometry, 3 h; 100 means same as DMSO wells. AID 2029. GFP response vs DMSO, % at 10 µM. hit rate 0.065% among 320,000;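 active means GFP response relative to DMSO above a set limit, near the screen mean plus 3 SD, cut at about 150% in these data; inconclusive means Fewer than 70 cells measured for a yeast strain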;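 further: ratio of well median GFP fluorescence to mean of DMSO wells on the plate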
VLA-4 inh: inhibition in a human VLA-4 binding assay; inhibition, % (about 7 µM as worked out from the volumes in the protocol); P13612; hit rate 0.2% among 330,000; VLA-4 expressing cells, ligand binding flow cytometry; AID 2557; in the data active means inhibition above about 50%
Target sequence (P13612 whole entry, looked up): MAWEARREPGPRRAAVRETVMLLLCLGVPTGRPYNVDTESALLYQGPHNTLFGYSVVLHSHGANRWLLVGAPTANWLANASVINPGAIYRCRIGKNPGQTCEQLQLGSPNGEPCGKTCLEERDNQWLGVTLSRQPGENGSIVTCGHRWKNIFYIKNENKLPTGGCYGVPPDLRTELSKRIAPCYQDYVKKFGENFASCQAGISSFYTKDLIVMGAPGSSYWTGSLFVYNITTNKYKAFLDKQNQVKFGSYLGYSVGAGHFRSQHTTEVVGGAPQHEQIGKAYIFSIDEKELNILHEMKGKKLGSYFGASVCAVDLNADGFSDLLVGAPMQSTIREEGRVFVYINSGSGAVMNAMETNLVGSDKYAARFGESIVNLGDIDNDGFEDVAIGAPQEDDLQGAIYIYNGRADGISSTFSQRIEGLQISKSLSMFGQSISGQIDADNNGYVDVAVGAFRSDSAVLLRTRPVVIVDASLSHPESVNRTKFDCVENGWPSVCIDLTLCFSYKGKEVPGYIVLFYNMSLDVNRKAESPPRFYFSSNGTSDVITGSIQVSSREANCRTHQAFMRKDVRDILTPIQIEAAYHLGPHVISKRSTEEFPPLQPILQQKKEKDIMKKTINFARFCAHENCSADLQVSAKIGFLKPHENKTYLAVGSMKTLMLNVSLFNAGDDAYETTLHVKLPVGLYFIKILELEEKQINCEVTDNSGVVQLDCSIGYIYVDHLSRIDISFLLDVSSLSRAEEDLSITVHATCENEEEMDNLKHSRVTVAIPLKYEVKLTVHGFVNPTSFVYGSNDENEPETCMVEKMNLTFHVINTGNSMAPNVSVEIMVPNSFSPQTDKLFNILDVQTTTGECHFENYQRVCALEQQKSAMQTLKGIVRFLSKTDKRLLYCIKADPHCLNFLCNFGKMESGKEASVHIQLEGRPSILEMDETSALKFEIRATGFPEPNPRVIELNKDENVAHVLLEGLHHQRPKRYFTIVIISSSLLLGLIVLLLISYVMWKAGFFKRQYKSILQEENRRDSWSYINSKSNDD
MEP2 TOR yeast: modulators of TOR pathway MEP2-GFP in S. cerevisiae | GFP response vs DMSO, % at 10 µM | hit rate 0.51% among 330,000 | S. cerevisiae MEP2-GFP strain, flow cytometry GFP, 3 h; 100% = DMSO control level;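 active means GFP response versus DMSO above a set limit, roughly screen mean plus 3 SD, cut at about 180% in these data; inconclusive means fewer than 70 cells counted for a yeast strain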;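 further: median GFP fluorescence of the barcode-gated MEP2-GFP cells per well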
LAP4 cherry2: yeast LAP4-GFP modulation, second cherry pick; hit rate 20% among 590; S. cerevisiae LAP4-GFP strain, flow cytometry GFP, 3 h; GFP response vs DMSO, % at 10 µM; shares compounds with LAP4 TOR yeast; AID 2621;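 active means GFP signal as percent of the solvent control above about 150%, meaning raised reporter expression, limit read from the data; inconclusive means fewer than 70 cells counted in the well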
MEP2 cherry2: yeast MEP2-GFP modulation, second cherry pick. hit rate 10% among 590. GFP response vs DMSO, % at 10 µM. shares compounds with LAP4 TOR yeast. S. cerevisiae MEP2-GFP strain, flow cytometry GFP, 3 h;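 active means GFP signal above 150% of the solvent control wells, that is a rise of more than half; inconclusive means fewer than 70 yeast cells counted in the well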;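 further: median channel GFP fluorescence of all gated yeast cells per well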
RPL19A GFP CP2: reconfirmed modulator of RPL19A-GFP TOR reporter in yeast | shares compounds with LAP4 TOR yeast | S. cerevisiae RPL19A-GFP strain, flow cytometry GFP, 3 h; hits give low values; 100% means same as DMSO wells | GFP response vs DMSO, % at 10 µM | hit rate 3% among 590;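 active means under 65% GFP response relative to DMSO; inconclusive means yeast strain with under 70 measured events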;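 further: median GFP channel fluorescence per well over the all cells gate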
CIT2 GFP CP2: reconfirmed modulator of CIT2-GFP TOR reporter in yeast; hit rate 8% among 590; S. cerevisiae CIT2-GFP strain, flow cytometry GFP, 3 h; DMSO control wells read 100%; AID 2624; GFP response vs DMSO, % at 10 µM; shares compounds with LAP4 TOR yeast;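 active means GFP response vs DMSO above about 150%, limit read from the data; inconclusive means fewer than 70 events counted for a yeast strain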;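 further: median green fluorescence per well over all gated yeast cells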
AGP1 GFP CP2: reconfirmed modulator of AGP1-GFP TOR reporter in yeast; shares compounds with LAP4 TOR yeast; S. cerevisiae AGP1-GFP strain, flow cytometry GFP, 3 h; percent response vs DMSO, % at 10 µM; 590 tested, under 10 active;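 active means over 150 percent of DMSO response; inconclusive means yeast strain measured with under 70 events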;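 further: median GFP channel fluorescence over all cells without mother daughter split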
s288c autofluor: compound is autofluorescent in yeast s288c cells | 610 tested, under 10 active | AID 2757 | shares compounds with LAP4 TOR yeast | fluorescence change (kMESF span) at 33 µM | S. cerevisiae s288c, 520 nm autofluorescence, flow cytometry, 3 h; hits give high values; zero means same as solvent-only cells;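 active means fluorescence span over the dose series, or activity score, above about 33, limit read from the data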
s288c autofl DR: counter-screen for autofluorescence of TOR hits in yeast s288c. shares compounds with LAP4 TOR yeast. S. cerevisiae s288c parental, compound autofluorescence, flow cytometry, 3 h. fluorescence change (span) at 33 µM. 110 tested, under 10 active;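 active means fluorescence change span, or the activity score built from it, above 25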
TORC1 bypass gr: stops wildtype yeast growth while TORC1 bypass cells still grow; 120 tested, under 10 active; shares compounds with LAP4 TOR yeast; growth rating (0-3) at 30 µM; AID 504456; S. cerevisiae BY4741 spot growth rating, 48-72 h; hits give low values;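 active means growth rating at most 1 for wild type yeast while the TORC1 bypass strain still grows fully, rated 3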
VLA-4 allo CP: confirmation of allosteric modulators of human VLA-4 integrin. inhibition, % at 6.7 µM. U937 cells, HUTS-21 LIBS mAb binding, flow cytometry; LDV ligand present at threefold Kd. shares compounds with VLA-4 inh. hit rate 2% among 1,300; in the data active means inhibition above about 40%
A number is an active result; n = inactive; u = inconclusive; x = not tested or not shown; ! = repeats disagree; [ ] = another dose, or the depositor's remark. This is a sample that favours compounds with a hit; in the whole collection about 1.1% have one here.

SMILES	LAP4 TOR yeast	AGP1-GFP MLPCN	RPL19A-GFP yeast	CIT2 TOR yeast	VLA-4 inh	MEP2 TOR yeast	LAP4 cherry2	MEP2 cherry2	RPL19A GFP CP2	CIT2 GFP CP2	AGP1 GFP CP2	others
CCOc1ccc(N2C(=O)/C(=C\c3cccs3)C(=O)NC2=S)cc1	n	n	n	n	n	n	168	n	n	n	n	s288c autofluor=n
C=C1C(=O)O[C@@H]2C[C@@H](C)[C@H]3C=CC(=O)[C@]3(O)C[C@@H]12	n	n	n	n	n	207	n	n	n	n	n
Fc1ccc(C(OCCN2CCN(CCCc3ccccc3)CC2)c2ccc(F)cc2)cc1	208	n	n	n	n	n	n	n	n	n	n
CCOc1ccccc1CN1C2CCC1CC(c1ccc(C)cc1)C2 (stereo not given)	n	n	n	n	n	n	x	x	x	x	x
C[C@]12CCC3C(CC[C@H]4C[C@@H](O)CC[C@]34C)C1C[C@H](Br)[C@@H]2O (stereo not given in full)	n	n	n	n	n	n	x	x	x	x	x
C[n+]1c(-c2ccccc2)c2cc(N)ccc2c2ccc(N)cc21	n	n	n	n	n	n	x	x	x	x	x
CN1C(=O)C(O)N=C(c2ccccc2)c2ccccc21 (stereo not given)	n	n	n	n	n	n	x	x	x	x	x
CCOc1ccc(N2C(=O)/C(=C/c3ccco3)C(=O)NC2=S)cc1	n	n	n	n	n	n	x	x	x	x	x
Cc1ccc(NC(=O)[C@@H](NC(=O)N2C[C@H]3C[C@@H](C2)c2cccc(=O)n2C3)C(C)C)cc1	n	n	n	n	n	n	x	x	x	x	x
COc1ccc2[nH]cc(C(=O)CN(C)C)c2c1	u	u	13[may fluoresce violet]	u	n	u	x	x	x	x	x
O=C(CCCOc1ccc(Cl)cc1Cl)N1CCC2(CC1)OCCO2	n	n	n	n	n	n	x	x	x	x	x
CN(C)P(=NC(=S)c1cccn1C)(N(C)C)N(C)C	n	n	n	u	n	216[may fluoresce violet]	x	x	x	x	x
CCN1CCN(c2ccc(N)cc2)CC1	n	n	n	n	n	n	x	x	x	x	x
FC(F)(F)Oc1ccc(C2NCc3ccccc3-n3cccc32)cc1 (stereo not given)	n	n	n	n	n	n	x	x	x	x	x
NS(=O)(=O)c1ccc(-c2ccc(C=C3C(=O)NC(=O)NC3=O)o2)cc1	n	n	n	n	n	n	x	x	x	x	x
O=c1[nH]c(=O)n(CCC2=CCCCC2)c(O)c1/C=N/N1CCOCC1	n	u	n	u	n	642[may fluoresce violet]	x	x	x	x	x
Cc1cc(C)c(N=Cc2c(O)[nH]c(=O)[nH]c2=O)c(C)c1	n	n	n	n	n	n	x	x	x	x	x
COc1ccc2c3c1OC1[C@H](O)CCC4[C@@H](C2)N(C)CC[C@]314 (stereo not given in full)	n	n	n	n	n	n	x	x	x	x	x
COc1ccc(CNCCc2c(C)[nH]c3ccc(OC(F)(F)F)cc23)c(OC)c1	n	n	n	n	n	n	x	x	x	x	x
CC1(C)OC(c2ccccc2)=C/C(=C/C=C2C(=O)NC(=S)NC2=O)O1	179	n	n	x	n	n	x	x	x	x	x	s288c autofluor=n
COCCNC(=O)Cn1cc(C(=O)c2ccccc2F)c2ccccc21	n	n	n	n	n	n	x	x	x	x	x	VLA-4 allo CP=n
Nc1ccc2ccc3cccc[n+]3c2c1	n	n	n	191	n	224	x	x	x	x	x	s288c autofluor=n
CN(C)C(=S)SSC(=S)N(C)C	201	n	n	n	n	n	n	n	n	n	n
C[C@H]1C[C@@H](C)C(=O)[C@@H]([C@H](O)CC2CC(=O)NC(=O)C2)C1	n	n	n	n	n	n	n	159	n	n	n	s288c autofluor=n;s288c autofl DR=n;TORC1 bypass gr=n
O=C(Cn1cc(C(=O)c2ccccc2F)c2ccccc21)NCc1ccco1	n	n	n	n	n	n	x	x	x	x	x
SMILES	LAP4 TOR yeast	AGP1-GFP MLPCN	RPL19A-GFP yeast	CIT2 TOR yeast	VLA-4 inh	MEP2 TOR yeast	LAP4 cherry2	MEP2 cherry2	RPL19A GFP CP2	CIT2 GFP CP2	AGP1 GFP CP2	others
Nc1ncc2[nH]cnc2n1	n	n	n	n	53!	n	x	x	x	x	x	VLA-4 allo CP=n
CC(C)c1ccccc1NC1=NCCCS1	n	n	n	n	n	n	x	x	x	x	x
CCC(Oc1cc(Cl)ccc1Cl)C(=O)N1CCC2(CC1)OCCO2 (stereo not given)	n	n	n	167	n	n	n	n	n	n	n
C=C1C(O)[C@@H]2O[C@]3(CC[C@H](/C=C/C(C)[C@@H]4CC(C)=CC5(O[C@H](C[C@@](C)(O)C(=O)O)CCC5O)O4)O3)CC[C@H]2O[C@@H]1C(O)CC(C)[C@H]1OC2(CCCCO2)CCC1C (stereo not given in full)	267	n	n	n	n	n	268	n	n	n	n	s288c autofluor=n
NC1=C([N+](=O)[O-])C(c2ccc3c(c2)OCO3)c2c(c3ccccc3oc2=O)O1 (stereo not given)	n	n	n	n	n	n	x	x	x	x	x
O=c1oc2ccccc2c(O)c1[C@H]1c2ccc(O)cc2Oc2c1c(=O)oc1ccccc21	243	n	n	n	n	n	x	x	x	x	x	s288c autofluor=n
CCN1CCN(c2ccc(N)cc2C)CC1	n	n	n	n	n	n	n	n	n	n	n
O=C1NC(=O)C(=Cc2ccc(SC3CCCCC3)o2)C(=O)N1	n	n	n	n	n	n	n	n	n	n	n
